Consider 69 compounds from PubChem BioAssay AID488969 (Vanderbilt High Throughput Screening Facility, 2010).

In all, about 110,000 compounds were measured (“z-score”: median about -0.1, highest 2% from about 2 on). The entries come from a sample that favours the highest values as a whole. Activity calls are given as the source filed them.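 The calls were made as follows: active = z-score in the third read window above 3 or below -3; inactive = the rest.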

The target in this assay is Metabotropic glutamate receptor 8 (Rattus norvegicus) (UniProt P70579). Put plainly: rat mGluR8 modulators via GIRK flux, primary screen, cell-based, thallium flux, HTS (AID 488969). Particulars: HEK293 rat mGluR8, GIRK (G protein-gated inwardly rectifying potassium channel) thallium flux, FluoZin2; at 10 µM; stronger effect = higher value; submaximal glutamate (EC20) added with thallium.
Metabotropic glutamate receptor 8 (Rattus norvegicus), sequence (P70579 whole entry, looked up): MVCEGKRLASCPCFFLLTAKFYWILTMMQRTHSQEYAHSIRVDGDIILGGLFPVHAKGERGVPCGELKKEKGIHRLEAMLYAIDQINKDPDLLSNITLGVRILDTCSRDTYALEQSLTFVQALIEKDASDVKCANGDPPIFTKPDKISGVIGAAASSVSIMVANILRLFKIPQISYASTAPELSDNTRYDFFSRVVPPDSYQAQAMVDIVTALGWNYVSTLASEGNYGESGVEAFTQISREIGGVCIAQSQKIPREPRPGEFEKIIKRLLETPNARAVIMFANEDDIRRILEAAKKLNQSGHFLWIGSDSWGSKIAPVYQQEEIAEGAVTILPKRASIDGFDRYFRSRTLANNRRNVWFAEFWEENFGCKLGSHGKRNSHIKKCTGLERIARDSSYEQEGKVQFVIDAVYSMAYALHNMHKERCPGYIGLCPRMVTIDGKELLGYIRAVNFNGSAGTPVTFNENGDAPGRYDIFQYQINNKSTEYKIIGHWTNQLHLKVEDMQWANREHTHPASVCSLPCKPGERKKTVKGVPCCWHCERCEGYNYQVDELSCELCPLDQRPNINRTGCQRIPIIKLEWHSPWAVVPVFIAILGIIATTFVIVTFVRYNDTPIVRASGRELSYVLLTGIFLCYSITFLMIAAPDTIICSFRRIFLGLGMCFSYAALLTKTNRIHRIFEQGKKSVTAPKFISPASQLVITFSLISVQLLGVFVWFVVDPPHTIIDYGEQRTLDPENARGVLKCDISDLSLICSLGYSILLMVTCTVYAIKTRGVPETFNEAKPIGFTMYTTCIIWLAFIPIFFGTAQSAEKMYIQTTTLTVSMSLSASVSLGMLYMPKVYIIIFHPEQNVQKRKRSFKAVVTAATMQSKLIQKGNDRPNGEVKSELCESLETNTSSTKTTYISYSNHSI
The compound `C=CCNC(=S)NNC(=O)c1cccc(Br)c1` had a z-score of -0.0521.

Consider `CCc1ccc(OCC(=O)N/N=C/c2ccc(OS(=O)(=O)c3ccc(C)cc3)c(OC)c2)cc1`, for which the z-score was -0.212.

Consider `Cc1cc(C)cc(NC(=O)CSc2nc3[nH]ncc3c(=O)[nH]2)c1`, for which the z-score came to -0.54.

`Cc1cc2c(C)nc3ccccc3c2o1` came in with a z-score of -0.371.

As to `CCCC(=O)Nc1cccc(NC(=S)NC(=O)C(C)Oc2ccc(Cl)cc2Cl)c1` (centres undefined), the z-score is -0.0105.

In turn, `Cc1ccc(C(=O)CSc2nnc(COc3ccc(C#N)cc3)n2-c2ccccc2)cc1` registered a z-score of 0.655.

`CN(CCc1ccccn1)S(=O)(=O)c1ccccc1F` returned a z-score of 0.185.

In turn, `CCOc1cc2[nH]c(=S)n(CCCN(CC)CC)c(=O)c2cc1OCC` yielded a z-score of -0.475.

`N#Cc1c[nH]n2c(=O)c3c(nc12)CCCC3` showed a z-score of -0.482.

`COC(=O)CSc1n[nH]c(-c2ccncc2)n1`: the z-score came out at 0.0349.

With `Cc1cc(NS(=O)(=O)c2ccc(NC(=S)NC(=O)c3ccccc3)cc2)no1`, the z-score was found to be 2.22.

For the compound `O=C(COc1ccc(Br)cc1Cl)NC(=O)NCc1ccccc1`, the z-score is 0.301.

`CCOC(=O)c1ccc(NC(=S)NC(=O)COc2ccccc2)cc1`: the z-score is 3.05 (active).

The compound `Nc1ccc(Cl)c(-c2nc3ncccc3o2)c1` gave a z-score of 0.714.

Consider `O=C(c1cnn2c(C(F)(F)F)cc(-c3ccco3)nc12)N1CCCc2ccccc21`, for which the z-score was -0.976.

Turning to `CC12CCC(C(=O)N(CSC(=S)N/N=C\c3ccccc3Cl)C1=O)C2(C)C` (centres undefined), the z-score was 16.2 (active).

On to `COCCn1c(C)cc(C(=O)COC(=O)c2cncc(Br)c2)c1C`, for which the z-score was 0.145.

The compound `Cc1cc(-c2nn(-c3ccccc3)cc2/C=C2\SC(N)=NC2=O)ccc1OC(C)C` returned a z-score of -0.0568.

As to `C=CCNC(=S)Nc1sc2c(c1C(=O)OCC)CC(C(C)C)OC2` (centres undefined), the z-score is 8.63 (active).

`Cc1cc(C(=O)COC(=O)Cc2n[nH]c(=O)c3ccccc23)c(C)n1-c1ccc2c(c1)OCCO2`: the z-score is -0.104.

Consider `CCC1(C)Cc2c(sc3c2c(=O)n(C)c2nnc(SCC(=O)c4ccccc4)n32)CO1` (centres undefined), for which the z-score was -0.469.

`Cc1ccc(C2CC(=O)c3cnc(NC(=O)c4ccco4)nc3C2)cc1` (centres undefined) displayed a z-score of -0.398.

`O=C(/C=C/c1ccc(F)cc1)N1CCCN(C(=O)/C=C/c2ccc(F)cc2)CC1` returned a z-score of -0.668.

The compound `S=C(N/N=C1\C2CN3CCN(C2)CC1(c1ccccc1)C3)Nc1ccccc1` returned a z-score of 0.425.

In the case of `O=c1[nH]c(CN2CCN(Cc3ccccc3)CC2)nc2sc3c(c12)CCC3`, the z-score came to -0.568.

Take `COc1ccc(CN2C(=O)c3ccccc3C(/C=N/OCc3ccc(Cl)cc3)C2=O)cc1` (centres undefined): the z-score is 0.378.

In turn, `CS(=O)(=O)N(CC(N)=O)c1ccc2c(c1)OCO2` registered a z-score of -0.00195.

Take `COc1ccc(Cc2c[nH]c(=O)[nH]c2=O)cc1`: the z-score was -0.218.

The compound `Cn1cnnc1SCC(=O)Nc1sc2c(c1C#N)CCCCC2` gave a z-score of 0.0796.

As for `CC(=O)Nc1ccccc1Nc1cc(C#N)c(C#N)cc1[N+](=O)[O-]`, the z-score stood at -0.00232.

Consider `CN1CCN(C(=S)NC(=O)/C=C/c2cccc3ccccc23)CC1`, for which the z-score was determined as 2.03.

Take `O=C(CC1NCCNC1=O)OCCCc1ccccc1` (centres undefined): the z-score is 1.22.

Compound `CCN(CC)CCNC(=O)c1ccc(NC(=O)c2ccc(Cl)c(S(=O)(=O)Nc3ccccc3OC)c2)cc1` gave a z-score of 2.14.

`O=C(O)COCCN1CCN(C(c2ccccc2)c2ccc(Cl)cc2)CC1` (centres undefined): the z-score is 0.16.

Turning to `CC(C(=O)Nc1ccc(Cl)cc1)c1ncc(C(F)(F)F)cc1Cl` (centres undefined), the z-score is -0.108.

Compound `COc1ccc2c(c1)c(=O)oc1cc(OCC(=O)NC3CCCCC3)ccc12` displayed a z-score of 0.0339.

`CCc1ccc2[nH]c(O)c(N=Nc3nc(-c4ccccc4)cs3)c2c1` came in with a z-score of 2.89.

Compound `CCOC(=O)C1=C(C)OC(N)=C(C#N)C1c1cc(F)ccc1F` (centres undefined) had a z-score of -2.09.

On to `CNC(=S)N1CCN(c2ccc(OC)cc2)CC1`, for which the z-score is 8.68 (active).

For the compound `CNc1nc(SCc2ccccc2)nc(N2CCOCC2)n1`, the z-score was -0.587.

`COc1ccc(C(=O)Nc2cc(OC)c(NC(=O)c3ccco3)cc2OC)cc1` displayed a z-score of -0.196.

`CCOc1ccccc1Nc1nnc(C)c(=O)[nH]1` showed a z-score of -0.155.

With `Oc1ccc2ccccc2c1/C=N/c1nccs1`, the z-score is 0.277.

As to `O=C(CC(O)(C(F)(F)F)C(F)(F)F)Nc1ccc(Cl)c(Cl)c1`, the z-score was 6.91 (active).

Take `COCCCn1c(SCC(=O)N2CCc3ccccc32)nnc1-c1ccco1`: the z-score turned out to be -0.129.

The compound `CCC(c1nnnn1Cc1ccccc1)N(Cc1ccco1)Cc1cc2cc(OC)ccc2[nH]c1=O` (centres undefined) registered a z-score of -0.0441.

As for `O=C(c1ccccc1F)N1CCN=C1SCc1cccnc1`, the z-score is 0.643.

In turn, `CCN1C2=NCCCN2c2ccccc21` showed a z-score of 0.0152.

`Cc1ccc(C(=O)O)cc1S(=O)(=O)N1CCOCC1` returned a z-score of -0.267.

For the compound `CC1CCN(C(=S)NC2CCCCC2)CC1`, the z-score came out at -0.176.

Take `CCOC(=O)c1csc(NC(=O)CSc2nnnn2-c2ccc(OC)cc2)n1`: the z-score came to 0.0329.

For the compound `N#C/C(=C\c1c(N(Cc2ccccc2)Cc2ccccc2)nc2ccccn2c1=O)C(N)=O`, the z-score is -1.96.

For `CC(C)(C)Nc1nc(NN)nc(NC(C)(C)C)n1`, the z-score was -0.766.

Compound `CC(=C/C(=O)O)/C=C/c1ccc([N+](=O)[O-])cc1` yielded a z-score of -0.0461.

`O=C(Nc1cccc(F)c1)NC1(C(=O)N2CCN3CCCC3C2)CCCCC1` (centres undefined) showed a z-score of 0.517.

Turning to `Cc1ccc(/C=C/C(=O)NC(=S)N2CCN(C)CC2)cc1`, the z-score worked out at -0.241.

With `CCOC(=O)CC1C(=O)NCCN1Cc1cccc(OC)c1` (centres undefined), the z-score is -0.139.

In the case of `Cc1cc(=O)[nH]c(SCC(=O)NCCc2ccccc2)n1`, the z-score came to 1.96.

With `Cc1ccc(Nc2cc(C)nc(NCc3ccccc3)n2)cc1`, the z-score was -0.326.

Compound `Cc1nnc(NC(=O)c2cccc(S(=O)(=O)N3CCc4ccccc43)c2)s1` yielded a z-score of 0.437.

In turn, `Cc1cccc(C(=O)Nc2ccccc2C(=O)OCC(=O)Nc2ccc(C#N)cc2)c1` registered a z-score of 2.11.

The compound `CCN(CC)CCCn1c(=S)[nH]c2ccc(Cl)cc2c1=O` displayed a z-score of 0.0726.

Consider `O=C(Nc1ccccc1N1CCOCC1)C1CCN(S(=O)(=O)c2cccc(C(F)(F)F)c2)CC1`, for which the z-score was -0.294.

`CCCSc1nnc(-c2c[nH]c3ccccc23)n1C` showed a z-score of 0.341.

Compound `C=CCNC(=O)c1cc(Cl)ccc1Cl` gave a z-score of 0.018.

With `O=c1c2cc(Br)ccc2nc(-c2cccc(C(F)(F)F)c2)n1O`, the z-score was 10.5 (active).

In turn, `S=C(Nc1cccc(Cl)c1Cl)Nn1cnnc1` yielded a z-score of -0.236.

Regarding `CCOc1ccc2nc(/N=C/c3nc(-c4ccc(Br)cc4)oc3O)sc2c1`, the z-score was 0.754.

Regarding `Cc1cccc(OCC(O)CN2C(C)(C)CC(O)CC2(C)C)c1C` (centres undefined), the z-score is 1.1.
